Measured values taken from PubChem BioAssay (EPA / NIEHS).
Calls of active or inactive are those of the source. How the source made its calls: active means hit-call score of the fitted dose curve at least 0.9, where 1 is the maximum; inactive means score below 0.9.

Columns and labels:
Settings in all cases: mRNA level, 48 h; actives raise or lower the signal
[1] = read-out: Fatty Acid-Binding Protein 1 (FABP1), FABP1 (gene 2168); assay: LTEA_HepaRG_FABP1: Life Technologies and Expression Analysis (LTEA) Assay for Fatty Acid-Binding Protein 1 (FABP1) using HepaRG (AID 2283494)
Outline: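 FABP1 expression by TaqMan qRT-PCR, normalised to three housekeeping genes, in HepaRG cells after 48 h chemical treatment. Eight-point half-log series topping at 100 uM in 0.5% DMSO, duplicates; gain or loss fitted relative to vehicle.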

[2] = read-out: Cytochrome P450 4A22 (Homo sapiens) (UniProt Q5TCH4); assay: LTEA_HepaRG_CYP4A22: Life Technologies and Expression Analysis (LTEA) Assay for Cytochrome P450 4A22 (CYP4A22) using HepaRG (AID 2283495)
Outline: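 Gene expression measured by qRT-PCR against three housekeeping genes (ACTB, GAPDH, POLR2A), with gain or loss fitted relative to 0.5% DMSO vehicle. HepaRG cultures received 48 h chemical treatment, top concentration 100 uM, half-log steps, duplicate wells.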

[3] = read-out: Cytochrome P450 7A1 (Homo sapiens) (UniProt P22680); assay: LTEA_HepaRG_CYP7A1: Life Technologies and Expression Analysis (LTEA) Assay for Cytochrome P450 7A1 (CYP7A1) using HepaRG (AID 2283496)
Outline: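 Using 0.5% DMSO as vehicle and baseline, chemicals were tested in duplicate over an 8-point range from 100 uM on HepaRG cells for 48 h; qRT-PCR signals were normalised to ACTB, GAPDH and POLR2A.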

[4] = read-out: Glutathione S-Transferase (GSTA2), GSTA2 (gene 2939); assay: LTEA_HepaRG_GSTA2: Life Technologies and Expression Analysis (LTEA) Assay for Glutathione S-Transferase (GSTA2) using HepaRG (AID 2283497)
Outline: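 GSTA2 transcript levels came from Fluidigm TaqMan qRT-PCR normalized to three housekeeping genes, fitted in both directions against DMSO. HepaRG cultures received chemicals for 48 h in serum-free induction medium (0.5% DMSO), 8 half-log concentrations up to 100 uM, duplicate.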

[5] = read-out: Glutamate-cysteine ligase catalytic (GCLC), GCLC (gene 2729); assay: LTEA_HepaRG_GCLC: Life Technologies and Expression Analysis (LTEA) Assay for Glutamate-cysteine ligase catalytic (GCLC) using HepaRG (AID 2283498)
Outline: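 Expression by TaqMan qRT-PCR, normalized to three housekeeping genes (ACTB, GAPDH, POLR2A), with up- or down-regulation fitted against DMSO. HepaRG cells dosed in duplicate for 48 h with 8 half-log concentrations up to 100 uM, vehicle 0.5% DMSO.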

[6] = read-out: growth arrest and DNA damage 45 (GADD45G), GADD45G (gene 10912); assay: LTEA_HepaRG_GADD45G: Life Technologies and Expression Analysis (LTEA) Assay for growth arrest and DNA damage 45 (GADD45G) using HepaRG (AID 2283499)
Outline: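 GADD45G transcript level by qRT-PCR (housekeeping-normalized: ACTB, GAPDH, POLR2A) after 48 h chemical treatment of a single HepaRG lot in serum-free induction medium; eight-point half-log series up to 100 uM in 0.5% DMSO, duplicates, up- or down-regulation scored.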

[7] = read-out: Glutamate-cysteine ligase regulatory (GCLM), GCLM (gene 2730); assay: LTEA_HepaRG_GCLM: Life Technologies and Expression Analysis (LTEA) Assay for Glutamate-cysteine ligase regulatory (GCLM) using HepaRG (AID 2283500)
Outline: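 In this multiplexed HepaRG gene-expression assay, GCLM mRNA change after 48 h treatment (8 concentrations, max 100 uM) was scored against DMSO by bidirectional curve fitting.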

[8] = read-out: Glutathione S-transferase M3 (GSTM3), GSTM3 (gene 2947); assay: LTEA_HepaRG_GSTM3: Life Technologies and Expression Analysis (LTEA) Assay for Glutathione S-transferase M3 (GSTM3) using HepaRG (AID 2283501)
Outline: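 GSTM3 transcript levels came from Fluidigm TaqMan qRT-PCR normalized to three housekeeping genes, fitted in both directions against DMSO. HepaRG cultures received chemicals for 48 h in serum-free induction medium (0.5% DMSO), 8 half-log concentrations up to 100 uM, duplicate.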

[9] = read-out: Heat shock 70 kDa protein 1 (HSPA1A), gene 3303; assay: LTEA_HepaRG_HSPA1A: Life Technologies and Expression Analysis (LTEA) Assay for Heat shock 70 kDa protein 1 (HSPA1A) using HepaRG (AID 2283502)
Outline: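 An oxidative-stress marker readout: HepaRG cells treated 48 h in duplicate with an eight-point series (highest 100 uM) had HSPA1A mRNA quantified by TaqMan qRT-PCR. Activity was fitted in both directions using 0.5% DMSO as baseline.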

[10] = read-out: 3-Hydroxy-3-Methylglutaryl-CoA Synthase 2 (HMGCS2), HMGCS2 (gene 3158); assay: LTEA_HepaRG_HMGCS2: Life Technologies and Expression Analysis (LTEA) Assay for 3-Hydroxy-3-Methylglutaryl-CoA Synthase 2 (HMGCS2) using HepaRG (AID 2283504)
Outline: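 Readout is HMGCS2 transcript by qRT-PCR, housekeeping-normalised (ACTB/GAPDH/POLR2A) and fitted bidirectionally against 0.5% DMSO. Differentiated HepaRG cells received chemicals 48 h, duplicate wells, eight half-log concentrations topping at 100 uM.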

HGF (gene 3082) = assay: LTEA_HepaRG_HGF: Life Technologies and Expression Analysis (LTEA) Assay for Hepatocyte Growth Facto (HGF) using HepaRG (AID 2283505)
Outline: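 HGF transcript was quantified by TaqMan qRT-PCR against three housekeeping genes after 48 h treatment of HepaRG cells. Exposure ran in duplicate over eight half-log steps topping at 100 uM in 0.5% DMSO vehicle.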

[11] = read-out: Insulin Like Growth Factor 1 (IGF1), IGF1 (gene 3479); assay: LTEA_HepaRG_IGF1: Life Technologies and Expression Analysis (LTEA) Assay for Insulin Like Growth Factor 1 (IGF1) using HepaRG (AID 2283506)
Outline: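 Endpoint: IGF1 mRNA change by qRT-PCR, housekeeping-normalized, fitted bidirectionally relative to 0.5% DMSO vehicle. Human HepaRG cells were treated 48 h in serum-free induction medium, eight half-log concentrations topping at 100 uM.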

[12] = read-out: Intercellular Adhesion Molecule 1 (ICAM1), ICAM1 (gene 3383); assay: LTEA_HepaRG_ICAM1: Life Technologies and Expression Analysis (LTEA) Assay for Intercellular Adhesion Molecule 1 (ICAM1) using HepaRG (AID 2283507)
Outline: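 ICAM1 transcript levels measured by qRT-PCR, normalized to three housekeeping genes (ACTB, GAPDH, POLR2A), after 48 h chemical exposure of HepaRG cells. Duplicate eight-point half-log series from 100 uM in 0.5% DMSO; gain or loss fitted against vehicle.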

[13] = read-out: Insulin-like growth factor-binding protein 1 (IGFBP1), IGFBP1 (gene 3484); assay: LTEA_HepaRG_IGFBP1: Life Technologies and Expression Analysis (LTEA) Assay for Insulin-like growth factor-binding protein 1 (IGFBP1) using HepaRG (AID 2283508)
Outline: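 Read-out is qRT-PCR transcript level normalized to three housekeeping genes, fitted in both directions against 0.5% DMSO. Differentiated HepaRG cells received eight half-log concentrations (top 100 uM) in duplicate for 48 h in serum-free induction medium.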

[14] = read-out: Interleukin 6 (IL6), IL6 (gene 3569); assay: LTEA_HepaRG_IL6: Life Technologies and Expression Analysis (LTEA) Assay for Interleukin 6 (IL6) using HepaRG (AID 2283509)
Outline: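 Transcript levels, normalized to three housekeeping genes, were quantified by qRT-PCR after 48 h chemical treatment of HepaRG cells. Eight-point half-log series from 100 uM in 0.5% DMSO, duplicates. Fitted both directions against DMSO baseline.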

[15] = read-out: Interleukin 6 Receptor (IL6R), IL6R (gene 3570); assay: LTEA_HepaRG_IL6R: Life Technologies and Expression Analysis (LTEA) Assay for Interleukin 6 Receptor (IL6R) using HepaRG (AID 2283510)
Outline: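 In this HepaRG screen, test chemicals act on cells for 48 h at up to 100 uM (eight half-log points, duplicate wells). IL6R expression is quantified by qRT-PCR after normalization to ACTB, GAPDH and POLR2A, with DMSO as baseline.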

[16] = read-out: Potassium channel subfamily K member 1 (KCNK1), KCNK1 (gene 3775); assay: LTEA_HepaRG_KCNK1: Life Technologies and Expression Analysis (LTEA) Assay for Potassium channel subfamily K member 1 (KCNK1) using HepaRG (AID 2283511)
Outline: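 KCNK1 transcript measured by TaqMan qRT-PCR against three housekeeping genes, after HepaRG cells were treated 48 h with eight half-log concentrations (top 100 uM, 0.5% DMSO). Curves fitted bidirectionally relative to vehicle.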

[17] = read-out: Keratin 19 (KRT19), KRT19 (gene 3880); assay: LTEA_HepaRG_KRT19: Life Technologies and Expression Analysis (LTEA) Assay for Keratin 19 (KRT19) using HepaRG (AID 2283512)
Outline: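 KRT19 transcript measured by TaqMan qRT-PCR, referenced to three housekeeping genes, after HepaRG cells received test chemicals for 48 h. Eight half-log concentrations, top 100 uM, 0.5% DMSO vehicle; increases and decreases both fitted.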

[18] = read-out: JUN Transcription Factor, JUN (gene 3725); assay: LTEA_HepaRG_JUN: Life Technologies and Expression Analysis (LTEA) Assay for JUN Transcription Factor using HepaRG (AID 2283513)
Outline: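 Gene-expression endpoint: JUN mRNA (qRT-PCR, normalized to three reference genes) in HepaRG cultures treated 48 h with chemicals, duplicate wells, 100 uM maximum with half-log dilutions; bidirectional fitting relative to 0.5% DMSO.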

Measured: AC50

Cc1ccc(-c2c(Cl)nc(C#N)n2S(=O)(=O)N(C)C)cc1
inactive: [7] | [9] | [12] | [15] | [18]
active: [1] 4.76 µM | [2] 73.9 µM | [3] 10 µM | [4] 9.43 µM | [5] 7.01 µM | [6] 11.7 µM | [8] 50 µM | [10] 28.7 µM | HGF (gene 3082) 86 µM | [11] 50 µM | [13] 13.6 µM | [14] 13.2 µM | [16] 50 µM | [17] 22.3 µM

Fc1ccc(Oc2ccnc3cc(Cl)cc(Cl)c23)cc1
active: [1] 87 µM | [2] 82.6 µM | [3] 90.5 µM | [4] 83.6 µM | [11] 50 µM | [13] 57.2 µM | [14] 77.4 µM | [17] 50 µM
inactive: [5] | [6] | [7] | [8] | [9] | [10] | HGF (gene 3082) | [12] | [16] | [18]

COC(=O)N(OC)c1ccccc1COc1ccn(-c2ccc(Cl)cc2)n1
inactive: HGF (gene 3082) | [15] | [18]
active: [1] 80.4 µM | [2] 15.8 µM | [3] 71.9 µM | [4] 78.7 µM | [5] 80.8 µM | [6] 79.5 µM | [7] 50 µM | [8] 80.3 µM | [9] 12 µM | [10] 75.3 µM | [11] 68.1 µM | [12] 81.2 µM | [13] 64.3 µM | [14] 83.9 µM | [16] 86.2 µM | [17] 23.3 µM

CNC(=O)ON=CC(C)(C)SC
inactive: [1] | [2] | [3] | [4] | [5] | [6] | [7] | [8] | [9] | [10] | HGF (gene 3082) | [11] | [12] | [13] | [14] | [15] | [16] | [17] | [18]
